In the supplement of paper PMC11001985:
Unmarked numbers belong to inactive results.

compound: C#CCNC(=O)CCSSCCC(=O)NCCc1ccc(C=O)c(C=O)c1; experiment: lysine labeling ratio R10:1 (500 µM / 50 µM probe), SILAC-ABPP in living cells; higher = lower intrinsic lysine reactivity toward the probe, active = 2 or less; conditions: HeLa; probe concentrations 500 vs 50 µM
Procedure, shortened: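 Living SILAC light and heavy HeLa cells in PBS at room temperature were treated with an alkyne-tagged, disulfide-linked lysine probe at 50 µM or 500 µM, with forward and reverse label swaps. The mixed lysates were clicked to biotin-azide, digested with trypsin, captured on neutravidin, released with DTT, alkylated and run by LC-MS/MS on a TIMS-TOF Pro. R for each lysine is the filtered median high-probe/low-probe MS1 peptide ratio, taken again as the median over forward and reverse replicates. Any value above 20 is set to 20.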

UniProt O75054, sequence (O75054 whole entry): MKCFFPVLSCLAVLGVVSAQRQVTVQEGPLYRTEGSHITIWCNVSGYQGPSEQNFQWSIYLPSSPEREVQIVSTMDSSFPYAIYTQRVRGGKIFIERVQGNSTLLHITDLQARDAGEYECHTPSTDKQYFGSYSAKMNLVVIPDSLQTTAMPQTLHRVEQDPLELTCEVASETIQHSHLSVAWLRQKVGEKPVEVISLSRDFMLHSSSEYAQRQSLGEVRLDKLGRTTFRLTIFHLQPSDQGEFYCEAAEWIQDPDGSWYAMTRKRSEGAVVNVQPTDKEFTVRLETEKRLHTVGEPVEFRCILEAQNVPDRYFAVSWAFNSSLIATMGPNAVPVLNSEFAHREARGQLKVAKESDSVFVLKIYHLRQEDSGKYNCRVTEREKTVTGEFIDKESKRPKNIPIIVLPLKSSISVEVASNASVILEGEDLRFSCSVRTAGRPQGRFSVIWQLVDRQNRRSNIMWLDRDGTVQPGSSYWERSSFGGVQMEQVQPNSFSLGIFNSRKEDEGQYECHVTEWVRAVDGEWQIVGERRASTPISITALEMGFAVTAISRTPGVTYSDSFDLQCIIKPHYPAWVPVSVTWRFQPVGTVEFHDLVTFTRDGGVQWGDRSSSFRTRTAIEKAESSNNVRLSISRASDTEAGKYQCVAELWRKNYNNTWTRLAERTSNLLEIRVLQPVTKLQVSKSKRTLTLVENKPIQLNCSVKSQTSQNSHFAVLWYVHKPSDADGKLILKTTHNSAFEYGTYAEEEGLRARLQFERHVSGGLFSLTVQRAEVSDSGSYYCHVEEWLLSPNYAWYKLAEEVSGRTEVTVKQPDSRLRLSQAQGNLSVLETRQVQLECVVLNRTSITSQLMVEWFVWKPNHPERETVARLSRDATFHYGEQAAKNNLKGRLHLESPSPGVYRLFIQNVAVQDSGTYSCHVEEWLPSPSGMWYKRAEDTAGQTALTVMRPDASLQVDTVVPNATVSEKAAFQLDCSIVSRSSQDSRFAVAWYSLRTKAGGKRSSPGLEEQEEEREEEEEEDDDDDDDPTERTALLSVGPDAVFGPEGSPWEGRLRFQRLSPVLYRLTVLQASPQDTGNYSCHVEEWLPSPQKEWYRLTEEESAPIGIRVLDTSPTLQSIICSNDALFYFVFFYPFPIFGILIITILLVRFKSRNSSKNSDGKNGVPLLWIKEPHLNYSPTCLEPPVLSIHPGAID
UniProt P07355, sequence (P07355 whole entry): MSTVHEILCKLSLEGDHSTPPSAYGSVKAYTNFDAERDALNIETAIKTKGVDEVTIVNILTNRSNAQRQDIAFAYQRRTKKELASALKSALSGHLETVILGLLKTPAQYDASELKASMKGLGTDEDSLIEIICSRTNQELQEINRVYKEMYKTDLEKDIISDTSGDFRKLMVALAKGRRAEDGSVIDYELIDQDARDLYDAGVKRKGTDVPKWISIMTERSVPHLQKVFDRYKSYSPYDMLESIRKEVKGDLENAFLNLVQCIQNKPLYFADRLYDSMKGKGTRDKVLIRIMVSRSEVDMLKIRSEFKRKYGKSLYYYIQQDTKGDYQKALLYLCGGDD
UniProt P05187, sequence (P05187 whole entry): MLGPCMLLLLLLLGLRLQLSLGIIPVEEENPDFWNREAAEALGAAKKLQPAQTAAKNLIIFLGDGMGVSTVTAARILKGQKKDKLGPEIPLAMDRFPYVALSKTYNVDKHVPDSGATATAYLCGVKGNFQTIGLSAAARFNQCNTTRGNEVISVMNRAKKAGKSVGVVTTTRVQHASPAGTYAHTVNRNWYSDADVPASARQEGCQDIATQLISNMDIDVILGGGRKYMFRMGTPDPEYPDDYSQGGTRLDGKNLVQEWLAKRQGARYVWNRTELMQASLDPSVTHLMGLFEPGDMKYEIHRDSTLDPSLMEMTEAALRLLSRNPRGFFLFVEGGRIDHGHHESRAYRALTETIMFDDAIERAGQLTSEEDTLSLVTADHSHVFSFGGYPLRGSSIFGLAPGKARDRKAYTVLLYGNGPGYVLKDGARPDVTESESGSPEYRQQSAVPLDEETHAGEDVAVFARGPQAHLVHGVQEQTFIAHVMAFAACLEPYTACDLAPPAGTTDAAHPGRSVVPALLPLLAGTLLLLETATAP
UniProt Q14247, sequence (Q14247 whole entry): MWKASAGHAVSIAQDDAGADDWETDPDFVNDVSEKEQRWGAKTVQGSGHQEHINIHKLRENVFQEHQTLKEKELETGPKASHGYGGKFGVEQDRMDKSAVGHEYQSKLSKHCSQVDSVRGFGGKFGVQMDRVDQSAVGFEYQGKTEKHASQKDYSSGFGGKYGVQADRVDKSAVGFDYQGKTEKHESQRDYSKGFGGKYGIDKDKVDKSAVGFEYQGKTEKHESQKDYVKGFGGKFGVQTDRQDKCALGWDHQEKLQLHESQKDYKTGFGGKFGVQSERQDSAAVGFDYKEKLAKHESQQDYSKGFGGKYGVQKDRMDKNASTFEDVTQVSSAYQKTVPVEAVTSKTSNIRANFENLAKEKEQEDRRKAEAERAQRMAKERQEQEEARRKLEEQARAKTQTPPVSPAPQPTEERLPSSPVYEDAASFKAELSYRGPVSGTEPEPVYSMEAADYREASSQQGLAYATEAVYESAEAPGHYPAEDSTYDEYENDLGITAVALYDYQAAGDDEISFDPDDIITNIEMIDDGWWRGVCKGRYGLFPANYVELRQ
UniProt P16615, sequence (P16615 whole entry): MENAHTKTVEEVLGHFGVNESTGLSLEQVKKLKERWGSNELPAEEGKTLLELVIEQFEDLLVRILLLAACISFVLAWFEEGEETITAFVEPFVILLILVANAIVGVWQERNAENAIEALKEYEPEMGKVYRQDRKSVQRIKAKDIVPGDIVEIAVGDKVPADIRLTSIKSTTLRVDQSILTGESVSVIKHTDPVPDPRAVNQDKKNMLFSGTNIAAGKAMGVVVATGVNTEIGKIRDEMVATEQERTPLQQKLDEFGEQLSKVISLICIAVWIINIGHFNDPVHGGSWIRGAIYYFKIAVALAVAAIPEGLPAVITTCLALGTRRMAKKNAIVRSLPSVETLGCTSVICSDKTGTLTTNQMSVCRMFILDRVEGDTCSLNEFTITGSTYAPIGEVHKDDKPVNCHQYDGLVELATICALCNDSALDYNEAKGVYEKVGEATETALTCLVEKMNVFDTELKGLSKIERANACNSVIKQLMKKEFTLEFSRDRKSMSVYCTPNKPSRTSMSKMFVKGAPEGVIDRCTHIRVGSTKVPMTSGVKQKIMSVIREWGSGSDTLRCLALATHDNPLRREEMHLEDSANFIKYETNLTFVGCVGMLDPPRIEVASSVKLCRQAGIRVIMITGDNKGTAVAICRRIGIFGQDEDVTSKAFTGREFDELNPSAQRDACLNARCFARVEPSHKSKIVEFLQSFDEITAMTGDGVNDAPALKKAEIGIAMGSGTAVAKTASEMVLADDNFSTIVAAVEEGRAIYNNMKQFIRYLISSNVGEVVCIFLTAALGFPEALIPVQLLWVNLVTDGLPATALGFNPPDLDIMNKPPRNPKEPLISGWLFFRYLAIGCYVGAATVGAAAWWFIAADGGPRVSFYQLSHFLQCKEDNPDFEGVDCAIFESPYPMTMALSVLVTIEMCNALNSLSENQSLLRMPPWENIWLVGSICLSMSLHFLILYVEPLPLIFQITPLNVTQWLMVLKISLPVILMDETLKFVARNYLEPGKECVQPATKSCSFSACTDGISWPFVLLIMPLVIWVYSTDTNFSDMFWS
UniProt P38646, sequence (P38646 whole entry): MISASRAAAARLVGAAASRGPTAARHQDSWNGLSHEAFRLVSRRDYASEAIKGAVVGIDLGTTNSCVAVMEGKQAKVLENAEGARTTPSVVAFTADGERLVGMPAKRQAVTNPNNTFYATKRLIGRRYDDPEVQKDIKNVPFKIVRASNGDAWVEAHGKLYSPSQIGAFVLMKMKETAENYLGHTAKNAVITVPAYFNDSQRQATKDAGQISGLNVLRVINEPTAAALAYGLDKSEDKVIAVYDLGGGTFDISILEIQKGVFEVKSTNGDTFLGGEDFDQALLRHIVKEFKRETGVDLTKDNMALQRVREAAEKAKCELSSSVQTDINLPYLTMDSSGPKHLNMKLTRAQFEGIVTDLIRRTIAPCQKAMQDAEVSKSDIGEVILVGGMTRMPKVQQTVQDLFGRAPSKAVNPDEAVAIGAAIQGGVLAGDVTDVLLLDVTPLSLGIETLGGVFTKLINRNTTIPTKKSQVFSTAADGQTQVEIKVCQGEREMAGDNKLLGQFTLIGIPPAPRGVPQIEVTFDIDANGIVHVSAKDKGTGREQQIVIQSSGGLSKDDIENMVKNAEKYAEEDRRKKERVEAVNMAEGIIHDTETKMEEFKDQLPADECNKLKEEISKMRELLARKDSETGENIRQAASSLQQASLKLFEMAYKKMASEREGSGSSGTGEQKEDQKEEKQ
UniProt P48735, sequence (P48735 whole entry): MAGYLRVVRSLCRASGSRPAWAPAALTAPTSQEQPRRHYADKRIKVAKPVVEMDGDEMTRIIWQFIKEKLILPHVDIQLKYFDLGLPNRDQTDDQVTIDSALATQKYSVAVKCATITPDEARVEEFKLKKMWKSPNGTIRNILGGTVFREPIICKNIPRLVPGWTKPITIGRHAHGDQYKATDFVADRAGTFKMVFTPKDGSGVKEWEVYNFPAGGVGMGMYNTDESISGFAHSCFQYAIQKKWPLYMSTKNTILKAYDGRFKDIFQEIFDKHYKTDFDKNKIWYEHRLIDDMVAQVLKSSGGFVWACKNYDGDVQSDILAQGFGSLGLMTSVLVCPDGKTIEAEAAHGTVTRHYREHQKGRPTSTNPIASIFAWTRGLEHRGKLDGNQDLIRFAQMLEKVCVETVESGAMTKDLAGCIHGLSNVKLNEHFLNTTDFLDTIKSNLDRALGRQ
UniProt Q16629, sequence (Q16629 whole entry): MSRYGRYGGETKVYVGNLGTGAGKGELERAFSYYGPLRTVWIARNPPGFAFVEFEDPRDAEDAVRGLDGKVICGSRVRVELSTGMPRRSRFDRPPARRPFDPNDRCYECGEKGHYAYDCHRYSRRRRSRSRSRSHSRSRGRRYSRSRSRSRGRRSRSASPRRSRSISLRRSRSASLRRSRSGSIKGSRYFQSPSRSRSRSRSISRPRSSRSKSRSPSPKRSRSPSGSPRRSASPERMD

Row | Target | lysine labeling ratio R10:1
1 | UniProt P16144 (lysine site: K46) | 10.1
2 | CTTN (lysine site: K161) (UniProt Q14247) | 1.61 (active)
3 | UniProt P05187 (lysine site: K84) | 1.24 (active)
4 | RPL3 (lysine site: K356) (UniProt P39023) | 2.08
5 | IGSF3 (lysine site: K884) (UniProt O75054) | 4.12
6 | PPL (lysine site: K492) (UniProt O60437) | 1.71 (active)
7 | UniProt P60660 (lysine site: K98) | 3.79
8 | IMPDH2 (lysine site: K134) (UniProt P12268) | 2.5
9 | HSPD1 (lysine site: K523) (UniProt P10809) | 5.04
10 | IGSF3 (lysine site: K279) (UniProt O75054) | 2.5
11 | HSPA9 (lysine site: K206) (UniProt P38646) | 2.48
12 | UniProt Q16629 (lysine site: K24) | 3
13 | ATP2A2 (lysine site: K169) (UniProt P16615) | 7.34
14 | KRT18 (lysine site: K167) (UniProt P05783) | 10.7
15 | UniProt P14618 (lysine site: K270) | 1.75 (active)
16 | PDIA4 (lysine site: K245) (UniProt P13667) | 1.07 (active)
17 | ALDOA (lysine site: K111) (UniProt P04075) | 4.71
18 | HNRNPA2B1 (lysine site: K173) (UniProt P22626) | 7.67
19 | ANXA2 (lysine site: K281) (UniProt P07355) | 5.78
20 | IGF2R (lysine site: K2338) (UniProt P11717) | 1.29 (active)
21 | HSPG2 (lysine site: K4023) (UniProt P98160) | 5.16
22 | HNRNPU (lysine site: K551) (UniProt Q00839) | 1.98 (active)
23 | IDH2 (lysine site: K384) (UniProt P48735) | 3.48
